Our source for the composite z-score and z-score values is PubChem BioAssay.

The test system of assay [1] is Plasmodium falciparum Sir2 (PF13_0152, Sir2A). Kind of assay: Plasmodium falciparum Sir2A binding compounds – biochemical, small-molecule microarray, 635 nm fluorescence, primary screen (AID 1098).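 Also: score merges spot fluorescence intensity with its signal-to-noise ratio.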 As to conditions: fluorescence 635 nm, higher = more signal.
Assay [2] is described as follows: probe aDKK1 binding to arrayed compounds – biochemical, biotinylated probe, 635/667 nm fluorescence, primary screen (AID 1099).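 Also: score merges 667nm spot fluorescence with signal to noise across triplicate slides; reference of the scale not given here.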 As to conditions: small-molecule microarray, higher = more signal.
Assay [3] can be described thus: probe aCHRDL2 binding to arrayed compounds – biochemical, biotinylated probe, 635/667 nm fluorescence, primary screen (AID 1100). As to conditions: small-molecule microarray, higher = more signal.
The nature of assay [4]: change in splice reporter luminescence, either direction, cell-based, HEK293, spliceosome inhibition project, primary screen (AID 1101).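 Also: HEK293 cells carrying a splicing-competent luciferase reporter gene; test concentration not given here.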 As to conditions: HEK293 splicing luciferase reporter, 24 h, higher = more signal, called active from +8 up or from −8 down. For orientation: Reporter assays use an easily measured gene product as a stand-in for the process of interest.
The target in assay [5] is Fibroblast growth factor 10 (Homo sapiens) (UniProt O15520). Kind of assay: compounds binding fibroblast growth factor 10 – biochemical, small-molecule microarray, 635 nm fluorescence, primary screen (AID 1102). The settings on record: FGF10 binding, fluorescence 635 nm, higher = more signal.
Sequence of Fibroblast growth factor 10 (Homo sapiens) (O15520 whole entry, looked up): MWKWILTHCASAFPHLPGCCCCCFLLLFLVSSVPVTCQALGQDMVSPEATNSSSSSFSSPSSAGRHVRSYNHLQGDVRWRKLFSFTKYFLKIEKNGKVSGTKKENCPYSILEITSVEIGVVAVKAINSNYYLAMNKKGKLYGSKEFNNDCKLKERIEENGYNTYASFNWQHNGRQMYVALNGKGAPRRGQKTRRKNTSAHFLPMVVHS
Assay [6] deals with glycogen synthase kinase-3 (GSK3A per assay name; protocol says GSK3B). Kind of assay: compounds binding glycogen synthase kinase-3 – biochemical, small-molecule microarray, 635 nm fluorescence, GSK3A, primary screen (AID 1103). Also: the record names both GSK3A and GSK3B. As to conditions: fluorescence 635 nm, higher = more signal.
The target in assay [7] is Epidermal growth factor receptor (Homo sapiens) (UniProt P00533). Kind of assay: compounds binding epidermal growth factor receptor – biochemical, small-molecule microarray, 635 nm fluorescence, primary screen (AID 1104).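 Also: score merges 667 nm emission intensity with spot signal to noise over triplicate slides.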 As to conditions: EGFR binding, higher = more signal.
Sequence of Epidermal growth factor receptor (Homo sapiens) (P00533 whole entry, looked up): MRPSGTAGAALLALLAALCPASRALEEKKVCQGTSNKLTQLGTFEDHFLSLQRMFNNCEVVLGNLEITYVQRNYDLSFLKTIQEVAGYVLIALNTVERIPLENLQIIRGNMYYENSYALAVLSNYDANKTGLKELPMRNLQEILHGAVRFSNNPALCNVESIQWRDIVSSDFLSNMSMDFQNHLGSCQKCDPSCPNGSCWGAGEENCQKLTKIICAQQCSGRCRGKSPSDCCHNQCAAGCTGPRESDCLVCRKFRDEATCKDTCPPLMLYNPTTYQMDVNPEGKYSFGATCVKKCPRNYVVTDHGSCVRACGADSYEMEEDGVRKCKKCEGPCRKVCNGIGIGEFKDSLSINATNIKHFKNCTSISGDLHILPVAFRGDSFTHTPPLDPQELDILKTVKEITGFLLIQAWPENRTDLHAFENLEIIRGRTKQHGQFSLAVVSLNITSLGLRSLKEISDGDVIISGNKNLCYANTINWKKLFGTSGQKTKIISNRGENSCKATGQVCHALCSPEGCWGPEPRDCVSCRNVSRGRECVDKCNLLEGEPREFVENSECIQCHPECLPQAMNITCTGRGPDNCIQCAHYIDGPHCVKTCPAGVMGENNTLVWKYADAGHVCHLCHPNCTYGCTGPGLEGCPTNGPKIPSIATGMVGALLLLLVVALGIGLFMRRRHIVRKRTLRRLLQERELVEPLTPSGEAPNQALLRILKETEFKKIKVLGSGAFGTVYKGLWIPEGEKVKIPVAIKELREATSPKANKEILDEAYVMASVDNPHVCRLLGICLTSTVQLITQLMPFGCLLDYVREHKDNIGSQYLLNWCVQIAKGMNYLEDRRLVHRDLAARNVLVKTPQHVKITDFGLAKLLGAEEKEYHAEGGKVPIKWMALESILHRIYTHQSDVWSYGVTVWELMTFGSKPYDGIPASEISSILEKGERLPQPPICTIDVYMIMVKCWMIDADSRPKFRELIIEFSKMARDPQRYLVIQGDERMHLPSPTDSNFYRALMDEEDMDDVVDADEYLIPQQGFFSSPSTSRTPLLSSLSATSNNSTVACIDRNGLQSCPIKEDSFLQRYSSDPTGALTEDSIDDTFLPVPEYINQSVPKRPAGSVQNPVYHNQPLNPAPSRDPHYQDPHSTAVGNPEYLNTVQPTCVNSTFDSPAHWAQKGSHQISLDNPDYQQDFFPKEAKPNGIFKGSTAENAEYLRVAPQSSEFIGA
For assay [8], the target named is Follistatin-related protein 3 (Homo sapiens) (UniProt O95633). Description: compounds binding follistatin-related protein 3 – biochemical, small-molecule microarray, 635 nm fluorescence, primary screen (AID 1105).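 Also: score merges emission near 667 nm and signal to noise per printed spot across three slides.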 As to conditions: FSTL3 binding, higher = more signal.
Sequence of Follistatin-related protein 3 (Homo sapiens) (O95633 whole entry, looked up): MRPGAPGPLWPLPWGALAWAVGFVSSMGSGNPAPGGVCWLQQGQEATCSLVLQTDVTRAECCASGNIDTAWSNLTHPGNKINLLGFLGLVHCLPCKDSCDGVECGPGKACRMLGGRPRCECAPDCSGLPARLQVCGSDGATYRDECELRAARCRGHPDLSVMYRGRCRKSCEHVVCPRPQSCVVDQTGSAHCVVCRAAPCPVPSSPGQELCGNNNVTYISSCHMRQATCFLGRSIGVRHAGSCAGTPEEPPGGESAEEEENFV
In assay [9] the target is Dickkopf-related protein 1 (Homo sapiens) (UniProt O94907). Description: small molecules binding DKK1 protein – biochemical, small-molecule microarray, 635 nm fluorescence scan, primary screen (AID 1106).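 Also: score merges emission near 667 nm with signal to noise over three replicate slides.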 The settings on record: higher = more signal.
Sequence of Dickkopf-related protein 1 (Homo sapiens) (O94907 whole entry, looked up): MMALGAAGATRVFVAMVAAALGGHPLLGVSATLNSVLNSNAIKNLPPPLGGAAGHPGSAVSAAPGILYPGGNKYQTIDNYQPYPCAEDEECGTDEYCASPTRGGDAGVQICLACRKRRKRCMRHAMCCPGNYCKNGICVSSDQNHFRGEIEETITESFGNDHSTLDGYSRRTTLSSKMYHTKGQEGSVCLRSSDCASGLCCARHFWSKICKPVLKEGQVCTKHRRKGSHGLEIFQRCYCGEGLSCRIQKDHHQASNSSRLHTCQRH
In assay [10] the test system is Inhibin beta A chain (activin A). Description: small molecules binding activin A – biochemical, small-molecule microarray, 635 nm fluorescence scan, primary screen (AID 1107).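 Also: mouse activin A protein probed at 4.33 µg/mL on printed slides; score merges bound-protein fluorescence near 667 nm with spot signal-to-noise.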 As to conditions: INHBA, higher = more signal.

Each structure is given as a SMILES string. The source made the active and inactive calls.

`C=CCC(OC(C)=O)[C@@H]1[C@@H](N(Cc2ccc(-c3cccc(C(F)(F)F)c3)o2)C(=O)Cc2ccc(F)cc2)c2cc(OCCCO)ccc2N1C(=O)Cc1ccc(OC)cc1` (stereo not given in full): the composite z-score was -0.0392 in assay [1]; -0.264 in assay [2]; 0.385 in assay [3]; -0.0139 in assay [5]; -2.4 in assay [6]; -0.983 in assay [7]. For the same molecule, the composite z-score in assay [8] was -0.106; in assay [9], -0.731; in assay [10] it was 0.898. Further, in assay [4], the z-score is -1.59 (inactive).
On to `C=CCOC(=O)[C@@H]1[C@H]2C(=O)O[C@H](c3ccccc3)[C@H](c3ccccc3)N2[C@H](c2ccc(OCCOC(=O)[C@@H]3C[C@@H]4C(=O)N[C@@H](CCCCN(C)C)C(=O)N4[C@@H]3c3ccc(O)cc3)cc2)[C@@]12C(=O)Nc1ccc(I)cc12`, for which the composite z-score in [1] was 1.14; in assay [2], -0.0242; in assay [3], 0.0749; in assay [5] it was 0.767; in assay [6] it was 1.13; in [7] it was 1.01. The composite z-score in assay [8] came to 1.04; in [9] it was 1.11; in [10], 0.347. The z-score in assay [4] is -0.0143 (inactive).
With `CC(C)(C)OC(=O)CC[C@]12N=C(c3ccc(OCCCO)cc3)O[C@H]1c1ccccc1N(CCS(=O)(=O)c1ccccc1)C2=O`, the composite z-score was determined as 1.17 in assay [1]; 0.438 in assay [2]; 0.52 in assay [3]; 0.905 in [5]; 1.23 in assay [6]; 0.545 in assay [7]. In addition, the values for the composite z-score in assay [8], in assay [9] and in [10] were 0.975, 0.445 and 0.924, respectively. In addition, the z-score in assay [4] was 0.0112 (inactive).
For the molecule `COc1ccc([Si](C)(C)[C@H]2[C@H](CCO)O[C@@]3(C(=O)N(C)c4c(Br)cc(C)cc43)[C@@H]2C)cc1`, the composite z-score in [1] was 0.717; in assay [2], -0.0044; in [3], 0.202; in [5], 0.333; in assay [6] it was 0.223; in [7] it was 0.127. The composite z-score came out at 0.4 in assay [8], 0.0138 in assay [9] and 0.449 in [10]. Further, in assay [4], the z-score was 4.6 (inactive).
On to `COc1ccc(C(=O)Nc2ccc(CN3C(=O)[C@@]4(O[C@@H](CCn5cc([C@H](O)c6ccccc6)nn5)[C@H]([Si](C)(C)c5ccc(OC)cc5)[C@H]4C)c4ccccc43)cc2)cc1`, for which the composite z-score in assay [1] is 0.834; in assay [2], -0.0682; in [3], 0.512; in [5], -0.0022; in assay [6], 0.054; in assay [7], -0.591. Also, the composite z-score in [8] is 0.183; in [9] it was -0.347; in assay [10] it was 0.975. In addition, in [4], the z-score is -1.06 (inactive).
In the case of `CCOC(=O)[C@H]1C/C=C/C[C@H](C(=O)OCC)C(=O)O[C@H]2[C@@H](OC)O[C@H](CO)[C@@H](OC(=O)Nc3cccc(F)c3)[C@@H]2OC1=O`, the composite z-score is 1.39 in [1]; -0.438 in [2]; -0.174 in assay [3]; 0.687 in assay [5]; 0.327 in assay [6]; -0.226 in [7]. In addition, the composite z-score in [8] was -0.0088; in [9] it was 0.254; in assay [10], 0.519. The z-score in assay [4] is 0.68 (inactive).
Turning to `Cc1ccc(S[C@]2(C(=O)NC3CC3)CC(=O)N(C3Cc4ccccc4C3)[C@@H]2c2ccc(CO)cc2)cc1`, the composite z-score is 1.65 in [1]; 0.245 in assay [2]; 0.806 in assay [3]; -0.451 in assay [5]; -0.15 in assay [6]; -0.876 in [7]. Besides, the figures for the composite z-score in assay [8], in [9] and in [10] were -0.809, -1.02 and -0.139, respectively. In assay [4], the z-score was -0.983 (inactive).
As to `COC(=O)[C@@]1(Cc2ccc(F)cc2)[C@H]2c3cc(C(=O)N(C)C)n(CC4CC4)c3C[C@H]2CN1C(=O)c1ccccc1`, the composite z-score is -0.0199 in assay [1]; 2.38 in assay [2]; 1.41 in assay [3]; 1.4 in [5]; 1.31 in [6]; 0.463 in assay [7]. Moreover, the composite z-score was 1.18 in assay [8], -0.637 in assay [9] and 0.14 in assay [10]. Besides, the z-score in assay [4] is -1.59 (inactive).
As to `O=C1NCC(=O)N2[C@@H]1C[C@@H](C(=O)O)[C@H]2c1cccc(OCCO)c1`, the composite z-score is 2.28 in [1]; 3.06 in [2]; 1.73 in [3]; 1.38 in assay [5]; 1.38 in assay [6]; 1.96 in assay [7]. Moreover, the composite z-score was determined as 1.66 in assay [8], 2.56 in assay [9] and 1.74 in assay [10]. Besides, the z-score in [4] is 0.45 (inactive).
Turning to `CN(C)C(=O)[C@@]1(Cc2ccccc2)N=C(c2ccc(OCCCO)cc2)O[C@H]1c1ccccc1N=[N+]=[N-]`, the composite z-score in [1] worked out at 1.36; in assay [2], 0.898; in [3] it was 0.914; in assay [5], 1.36; in assay [6], 1.26; in [7], 0.189. Besides, the composite z-score in assay [8] was 0.843; in [9], -0.237; in assay [10] it was 0.994. Besides, the z-score in assay [4] was -1.26 (inactive).
On to `C=C(COC)/C(=C/C[C@H](OC(=O)c1ccncc1)c1ccc(OCCO)cc1)c1cnc2ccccc2c1`, for which the composite z-score was 1.24 in assay [1]; 0.159 in assay [2]; -0.106 in assay [3]; 1.36 in [5]; 1.07 in [6]; 1.26 in [7]. The composite z-score in assay [8] stood at 1.55; in [9], 1.01; in assay [10], 1.61. In [4], the z-score was -1.02 (inactive).
`CN1C2C=C(CCCO)C(C3C(=O)N(C(N)=O)C(=O)C32)C1c1ccc(CN2CCCC2)cc1` (stereo not given): the composite z-score is -0.323 in [1]; -0.284 in assay [2]; -0.257 in assay [3]; -0.367 in assay [5]; -0.563 in [6]; -0.376 in [7]. In addition, the composite z-score in assay [8] is -0.658; in [9], -0.544; in assay [10], -0.751. Also, the z-score in assay [4] is -0.0848 (inactive).
Take `O=C1[C@H]2C=C(Br)[C@H](C[C@@H]2c2ccccc2)[C@@]12CO2`: the composite z-score in assay [1] was -0.0067; in assay [2], -0.217; in [3] it was -0.261; in assay [5], 0.774; in assay [6], 0.381; in assay [7] it was 0.513. The values for the composite z-score in assay [8], in assay [9] and in assay [10] were 0.733, 0.765 and 0.648, respectively. In [4], the z-score was 0.723 (inactive).
Consider `Cc1ccc(S[C@]2(C(=O)NC(C)C)CC(=O)N(Cc3ccccc3Cl)[C@@H]2c2ccc(CO)cc2I)cc1`, for which the composite z-score is 1 in [1]; 0.0056 in assay [2]; 1.07 in [3]; -1.05 in assay [5]; -0.26 in assay [6]; -1.51 in [7]. Also, the composite z-score was -0.674 in assay [8], -1.39 in [9] and 0.762 in assay [10]. For the same molecule, in [4], the z-score was 0.0132 (inactive).
For `CC(C)(C)C(=O)N[C@@H](c1ccc(Cl)cc1)[C@]1(C)C[C@H]1C1CCCCC1`, the composite z-score in assay [1] is 0.705; in [2], 0.701; in [3], 0.933; in assay [5], 0.521; in assay [6] it was 1.28; in assay [7], -0.19. Moreover, the composite z-score was 0.233 in assay [8], 0.0399 in assay [9] and 0.998 in assay [10]. The z-score in assay [4] is -0.455 (inactive).
Regarding `O=C1C2C=CC(C(O)c3c(F)cccc3Cl)N(Nc3ccccc3)C2C(=O)N1c1ccccc1` (stereo not given), the composite z-score in assay [1] is 0.741; in assay [2] it was 0.532; in assay [3], 0.256; in [5] it was 0.581; in [6], 1.3; in [7], 0.271. Further, the composite z-score amounted to 1.34 in assay [8], 0.236 in assay [9] and 0.672 in assay [10]. Moreover, the z-score in assay [4] was -0.00944 (inactive).
